# High-throughput results: PubChem, several laboratories
# Most compounds without a hit are left out; they make up all but 2.7% or so of the library.
# SENP6 inh: SENP6 protease inhibitors, primary screen, biochemical, luminescence, uHTS; Sentrin-specific protease 6 (Homo sapiens), Q9GZR1; Recombinant SENP6 catalytic domain, aminoluciferin luminescence; AID 2599, 2010; inhibition, % at 10 µM; actives 1.8% (n = 330,000);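 active = inhibition above about 50% at the single tested dose, limit read from the data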;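 also: plate controls were DMSO wells with enzyme for no effect and DMSO wells lacking enzyme for full effect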
# HSP90 refold inh: HSP90 inhibitors, primary screen, cell lysate, luminescence | Heat shock protein HSP 90 (rabbit reticulocyte lysate; luciferase refolding) | Rabbit reticulocyte lysate, luciferase refolding luminescence, 3 h | inhibition, % at 5.6 µM | actives 0.91% (n = 290,000) | AID 1789, 2009;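 active = inhibition above the screen-wide mean plus 3 SD, computed separately per campaign, cut at about 16% in these data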;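 also: 0% = DMSO wells and 100% = 60 µM geldanamycin wells; inhibitors lower the luminescence because luciferase stays unfolded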
# SENP7 inh: SENP7 protease inhibitors, primary screen, biochemical, luminescence, uHTS. recombinant SENP7, Z-RLRGG-aminoluciferin luminescence, 40 min. inhibition, % at 5 µM. actives 1.5% (n = 330,000). AID 434973, 2010;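 active = inhibition above about 50% at the single test dose, limit read from the data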;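 also: plate controls were DMSO with enzyme for no effect and no enzyme buffer wells for full effect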
# Target sequence (Q9BQF6 706-1050 limits assumed): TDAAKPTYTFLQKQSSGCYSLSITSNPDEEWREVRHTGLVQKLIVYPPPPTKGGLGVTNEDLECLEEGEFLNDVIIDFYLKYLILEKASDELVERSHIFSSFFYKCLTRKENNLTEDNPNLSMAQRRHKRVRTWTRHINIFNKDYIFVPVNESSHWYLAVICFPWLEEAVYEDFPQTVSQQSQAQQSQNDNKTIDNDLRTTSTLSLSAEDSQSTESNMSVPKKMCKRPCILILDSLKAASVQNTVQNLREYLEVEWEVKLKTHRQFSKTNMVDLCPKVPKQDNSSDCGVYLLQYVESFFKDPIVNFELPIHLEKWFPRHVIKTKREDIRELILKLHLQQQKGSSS
# SENP8 block-1: SENP8 protease inhibitors, primary screen, biochemical, luminescence. AID 2540, 2010. actives 1.2% (n = 330,000). Sentrin-specific protease 8 (Homo sapiens), Q96LD8. purified SENP8, Z-RLRGG-aminoluciferin cleavage. inhibition, % at 10 µM; in the data active = inhibition above about 50%
# SENP8 block-2: human SENP8 protease inhibitors, primary screen, biochemical, fluorescence, Nedd8 protein substrate, uHTS | Sentrin-specific protease 8 (Homo sapiens), Q96LD8 | recombinant SENP8 | inhibition, % at 20 µM | actives 0.64% (n = 360,000) | AID 602440, 2012; in the data active = inhibition mostly above about 40%, no sharp cut-off; inactive = mostly below about 27%
# SENP8 confirm: SENP8 protease inhibitors, retest, confirmation, biochemical, luminescence, single concentration | shares compounds with SENP7 inh | Recombinant SENP8, Z-RLRGG-aminoluciferin luminescence, 60 min | inhibition, % at 12.5 µM | actives 40% (n = 6,200);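 active = mean inhibition across replicates above about 50%, limit read from the data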
# SENP6 confirm: SENP6 protease inhibitors, confirmation, biochemical, luminescence, single concentration. AID 488915, 2010. inhibition, % at 12.5 µM. recombinant SENP6, Z-RLRGG-aminoluciferin luminescence. actives 58% (n = 6,200). shares compounds with SENP7 inh
# SENP7 conf: SENP7 protease inhibitors, retest, confirmation, biochemical, luminescence, single concentration; shares compounds with SENP7 inh; actives 69% (n = 6,200); AID 488917, 2010; recombinant SENP7, Z-RLRGG-aminoluciferin luminescence, 40 min; inhibition, % at 12.5 µM
# Casp3 SENP sel: caspase-3 protease inhibitors, confirmation, selectivity assay for SENP inhibitor project, biochemical, single concentration. shares compounds with SENP7 inh. purified caspase-3, Z-DEVD-aminoluciferin luminescence, 60 min. inhibition, % at 12.5 µM. actives 60% (n = 6,200). AID 488918, 2010;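 active = mean inhibition above about 50%, limit read from the data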;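 also: plate controls were enzyme with DMSO for no effect and wells without caspase-3 for full effect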
# Target sequence (P42574 28-227 limits assumed): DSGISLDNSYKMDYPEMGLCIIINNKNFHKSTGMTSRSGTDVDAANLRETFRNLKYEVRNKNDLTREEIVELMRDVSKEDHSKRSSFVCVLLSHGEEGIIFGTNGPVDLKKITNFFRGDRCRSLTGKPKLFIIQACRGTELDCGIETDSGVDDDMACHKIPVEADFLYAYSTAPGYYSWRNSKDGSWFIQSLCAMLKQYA
# Luc interf: counter-screen for SENP inhibitors: luminescence interference; shares compounds with SENP7 inh; Pre-incubated SENP8/Z-RLRGG-aminoluciferin, luciferase luminescence interference; inhibition, % at 12.5 µM; actives 39% (n = 6,200); AID 488919;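 active = mean inhibition above about 50% when retested at one dose, limit read from the data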;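 also: plate controls were DMSO wells with completed reaction for no effect and substrate without enzyme for full effect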
# Numbers without * were called inactive; / = not tested or not shown.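 The calls were made as follows, unless noted: active = mean inhibition above about 50% in the one-dose retest (limit read from the data); inactive = the rest.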
SMILES,SENP6 inh,HSP90 refold inh,SENP7 inh,SENP8 block-1,SENP8 block-2,SENP8 confirm,SENP6 confirm,SENP7 conf,Casp3 SENP sel,Luc interf
CC1(C(=O)NCc2ccccc2)CCC(=O)N1CC(F)(F)F (stereo not drawn),/,/,/,/,6.3,/,/,/,/,/
Cc1ccc(-n2c(-c3cn(C)nc3C)n[nH]c2=S)cc1,4.7,4.8,0.4,1.5,/,/,/,/,/,/
Cc1ccc(-c2nc3cc(N)ccc3o2)cc1Br,92.8*,-2.1,90.7*,86.8*,-306.6,2.1,90.8*,101.2*,73.6*,28.0
c1ccc([C@H]2CN3C(=N2)Sc2ccccc23)cc1,93.5*,/,88.0*,88.9*,14.3,93.2*,93.0*,99.7*,88.0*,91.5*
COc1cccc(CNC(=O)CCC2CCCN(C(=O)c3cc4ccccc4o3)C2)c1 (stereo not drawn),21.2,-5.2,52.5*,54.4*,7.3,0.5,62.1*,88.6*,76.1*,58.9*
CCN=C1NN=C(c2ccc(C)cc2)CS1,-15.9,0.3,2.3,-6.9,13.8,/,/,/,/,/
CCCC(=O)Nc1ccc(-c2csc(-c3cccnc3)n2)cc1,8.6,-1.8,-15.2,-13.8,-113.2,/,/,/,/,/
O=C(Nc1ccc(F)cc1)Oc1ccc[nH]c1=O,42.8,2.5,53.1*,-3.9,27.3,4.1,4.6,22.3,18.8,21.0
Cc1ccc(NC(=O)c2ocnc2C)cc1Cl,81.2*,2.0,83.3*,60.5*,14.3,76.4*,76.6*,94.0*,83.0*,46.7
Cc1ccccc1-c1noc(-c2ccc(Cl)cc2)n1,-3.9,-1.1,79.2*,29.8,9.0,21.2,26.4,12.8,49.4,8.3
CC1=CN2C(=N)/C(=C/c3ccco3)C(=O)N=C2S1,52.4*,-3.7,38.3,14.3,25.8,32.4,28.3,71.3*,73.5*,2.1
Clc1ccsc1-c1csc(-c2cccnc2)n1,68.9*,-0.6,45.0,31.7,-94.5,25.8,42.9,82.0*,13.9,12.2
Nc1cc(OCc2ccccc2)ccc1OCc1ccccc1,/,/,/,/,4.7,/,/,/,/,/
COc1cccc(CNc2cnc3ccccc3c2)c1O,59.8*,10.8,38.1,41.6,-303.8,37.0,34.7,77.0*,34.5,61.2*
Cc1nc2sc(-c3ccccc3)cc2c(=O)[nH]1,86.3*,16.7*,-5.9,76.4*,-63.8,36.8,82.0*,98.2*,92.4*,28.7
Cc1ccc(/C=C/c2nnc(-c3ccccc3)o2)cc1,86.3*,-0.7,6.0,75.6*,-250.7,15.3,63.1*,88.8*,79.5*,23.2
Cc1nc(-c2ccc3c(c2)OCO3)cs1,-4.6,0.3,5.8,-7.9,6.3,/,/,/,/,/
Cc1ccc(C(=O)NN2C(=O)/C(=C/c3cccn3C)SC2=S)cc1,-15.4,5.3,8.3,-1.2,28.3,/,/,/,/,/
COc1ccc(C2=NOC(Cn3nc(C(=O)NCc4cccc(Br)c4)cc3-c3ccccc3)C2)cc1 (stereo not drawn),-0.4,/,-0.7,6.7,13.4,/,/,/,/,/
CC(=O)Oc1ccc2cc(-c3ccccc3)c(=O)oc2c1,93.1*,0.1,84.5*,85.6*,-297.0,12.7,42.2,50.2*,48.2,34.8
Cc1nn(C)c(C)c1NC(=O)Nc1ccc(Cl)c(Cl)c1,14.8,-3.8,1.9,-6.9,24.4,/,/,/,/,/
O=C1N=c2ccccc2=C1c1sc(NS(=O)(=O)Cc2ccccc2)nc1O,87.9*,-6.9,69.1*,40.3,33.3,77.9*,72.9*,92.4*,38.9,38.5
O=C1C(c2cc(=O)c3ccccc3[nH]2)=C(O)c2ccccc21,97.7*,0.7,99.7*,96.9*,22.7,94.0*,99.1*,102.6*,96.2*,95.2*
Cc1nc2ccc(NC(=O)c3cc(Cl)ccn3)cc2s1,73.9*,7.1,68.3*,60.5*,2.5,10.8,30.2,59.3*,37.3,8.5
Cc1cc(O)c(/C=N/Nc2ccccc2Cl)c(=O)o1,84.3*,0.0,40.5,73.7*,-105.8,72.2*,67.6*,86.6*,88.4*,63.3*
SMILES,SENP6 inh,HSP90 refold inh,SENP7 inh,SENP8 block-1,SENP8 block-2,SENP8 confirm,SENP6 confirm,SENP7 conf,Casp3 SENP sel,Luc interf
O=c1ccn(Cc2ccccc2)c2ccccc12,-2.8,/,8.3,4.9,4.3,/,/,/,/,/
O=C(COC(=O)c1ccc([N+](=O)[O-])s1)NCc1ccccc1,72.7*,1.9,47.7,62.1*,12.1,58.5*,72.5*,20.8,-1.3,-8.4
COc1ccccc1NC(=O)Cn1c(=O)n(CCc2c[nH]c3ccccc23)c(=O)c2cccnc21,-6.5,4.7,1.4,0.6,21.8,/,/,/,/,/
N=c1oc2cc(O)ccc2cc1C(=O)Nc1ccc(Br)cc1,86.3*,2.0,24.6,77.1*,-296.3,9.7,29.8,14.9,11.5,9.4
CN(C)CCCNc1cc(O)c2ncccc2c1,73.7*,/,44.3,48.0,-12.4,19.0,62.1*,24.7,89.7*,-7.4
Cc1ccc(OCCn2cnc3cc([N+](=O)[O-])ccc3c2=O)cc1,9.6,2.1,8.3,-6.0,-72.9,/,/,/,/,/
COc1cccc(-c2cc(=O)[nH][nH]2)c1,-8.7,15.0,2.3,-1.8,-8.1,/,/,/,/,/
CC(C(=O)NCCS(=O)(=O)c1ccc(Cl)cc1)S(=O)(=O)c1ccccc1 (stereo not drawn),-6.3,0.9,1.4,1.6,15.4,/,/,/,/,/
N/C(=N\OC(=O)c1ccc(Cl)cc1Cl)c1ccc(Cl)cc1,61.7*,9.1,54.2*,36.7,18.1,13.1,34.7,69.1*,47.7,36.3
Nc1c(C(=O)Nc2cccc(F)c2)nnn1-c1ccc2c(c1)OCCO2,42.8,9.3,83.3*,16.6,9.5,14.3,23.2,93.9*,69.2*,12.8
